HT1080 IDH1KD tx = qHTS for induction of synthetic lethality in tumor cells producing 2HG: qHTS for the HT-1080-IDH1KD cell line. Potency, µM (highest dose often 46.1 µM), without a hit: at the highest dose activity, negative = toxicity, hits mostly cytotoxic. HT-1080 IDH1 knockdown viability, ATP luminescence, 48 h. AID 686971, 2013. actives 2% (n = 360,000);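 note: 0% = DMSO wells and -100% = cell-free medium wells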
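Viability of IDH1-knockdown HT-1080 fibrosarcoma cells was assessed by CellTiter-Glo after 48 h at 37 °C with titrated compound; concentration-effect curves were classified by fit quality and response size.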
MCF10A rerep = A quantitative high throughput screen for small molecules that induce DNA re-replication in MCF 10a normal breast cells; MCF 10A DNA re-replication, Hoechst nuclear intensity, 48 h; Potency, µM (doses to about 46.1 µM), for inactives: at the highest dose activity, positive = re-replication, hits mostly activators; actives 2.9% (n = 350,000); note: % of control where 0% means no effect; nearly all actives have a fitted effect of over 50% in size
KB-V1 cytotox = qHTS assay for MDR1-selective chemotherapeutics: Primary screen using the drug-selected MDR subline cells KB-V1; KB-V1 MDR cells viability, CellTiter-Glo, 72 h; Potency, µM (top dose mostly 46.1 µM), actives largely listed as cytotoxic; actives 3.4% (n = 400,000); AID 1347076, 2019; note: % is set by controls: 0 for no effect and ±100 for the full control effect; nearly all actives have a fitted effect of over 60% in size
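Following 72 h at 37 degrees C with compound, KB-V1 cell viability was read by CellTiter-Glo luminescence, medium being phenol-red-free DMEM plus 10% FBS; concentration-response parameters came from normalized, curve-fitted qHTS data.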
KB-3-1 tox = qHTS assay for MDR1-selective chemotherapeutics: Primary screen using the parental adenocarcinoma cell KB-3-1. KB-3-1 viability, CellTiter-Glo ATP luminescence, 72 h. Potency, µM (series often up to 46.1 µM), hits mostly cytotoxic. actives 1.4% (n = 400,000). AID 1347075, 2019; note: % is set by controls: 0 for no effect and ±100 for the full control effect; nearly all actives have a fitted effect of over 60% in size
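Parental KB-3-1 viability, qHTS format: 72 h compound exposure, 37 °C; CellTiter-Glo; media-only wells and DMSO plates as controls; concentration-effect fits on corrected data.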
HT1080NT lethal = qHTS for induction of synthetic lethality in tumor cells producing 2HG: qHTS for the HT-1080-NT fibrosarcoma cell line; HT-1080-NT fibrosarcoma viability, CellTiter-Glo ATP luminescence, 48 h; Potency, µM (doses to about 46.1 µM), for the others: top-dose activity, negative = less viability, actives largely listed as cytotoxic; actives 1.6% (n = 360,000); AID 686970, 2013;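 note: NT is the 2HG producing partner of a matched IDH1 knockdown line; 0% = DMSO-treated cells and -100% = media-only wells without cells; nearly all actives have a fitted effect of over 55% in size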
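Read-out is CellTiter-Glo luminescence after 10 minutes at room temperature, following 48 hours' compound treatment of HT-1080-NT cells (750 cells/well, RPMI, 5% FBS, 37 degrees C).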
SW480 rereplic = A quantitative high throughput screen for small molecules that induce DNA re-replication in SW480 colon adenocarcinoma cells | actives 1.8% (n = 340,000) | SW480 DNA re-replication, Hoechst DNA content imaging, 48 h | Potency, µM (series often up to 46.1 µM), inactives show top-dose re-replication activation, hits mostly activators | AID 624297, 2012; note: % of control where 0% means no effect; nearly all actives have a fitted effect of over 55% in size
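Quantitative HTS format with DMSO vehicle controls; 48 hr drug incubation at 37 C, then 40 min Hoechst staining and scanning imager measurement at 405 nm excitation.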
* = called active by the depositor; i = inactive; ? = inconclusive; / = no result given. Compounds with a hit are over-represented: about 7.9% of the library has one in this group of screens. Calls come from the whole dose curve; as a rule, active = well fitted curve in the direction sought with a large enough effect; inconclusive = small, poorly fitted or top-dose-only effect, or another doubt; inactive = no such curve, though single readings can be large; an effect the other way counts as inactive or inconclusive. Potency is the fitted concentration of half-maximal effect.

SMILES	HT1080 IDH1KD tx	MCF10A rerep	KB-V1 cytotox	KB-3-1 tox	HT1080NT lethal	SW480 rereplic
O=c1cc(NS(=O)(=O)c2ccccc2)nc(SCc2ccc(Cl)cc2)[nH]1	-1.9%	?	16.4µM*	i	3.2%	-3.6%
CCOC(=O)C(C(C)=O)C(c1ccc(OC)cc1)C(C(C)=O)C(=O)OCC (centres undefined)	5.1%	-3.1%	i	i	2.8%	-0.1%
CCc1nc2ccc(C(=O)Nc3cccc(OCC(=O)N(C)C)c3)cn2c1N(C)C(=O)c1cccc(OC)c1	10.9%	/	i	i	27.1%	/
C=CCSc1n[nH]c(-c2ccc(OCCC)cc2)n1	8.91µM*	-5.5%	i	i	7.08µM*	?
CCCCCOc1ccc(CSC(=N)N)cc1[N+](=O)[O-]	16.4µM*	?	18.4µM*	?	20.6µM*	?
NC(=O)c1cc([N+](=O)[O-])ccc1NCc1cccc2ccccc12	-29.2%	?	?	i	-14.9%	-31.5%
N#CCN(C(=O)COC(=O)CCCNC(=O)c1ccc(Cl)cc1)c1ccccc1	-2.6%	0.3%	20.6µM*	i	6.1%	-7.0%
Cc1nn(C)c(C)c1N1C(=O)c2cccc3c(Br)ccc(c23)C1=O	?	26.9%	i	?	23.1µM*	?
CCN(CC)CCCNc1nc(-c2ccccc2)nc2ccccc12	?	-1.7%	i	i	?	7.2%
Nc1cccc2nsnc12	-29.4%	?	i	i	?	-30.8%
COc1ccc(S(=O)(=O)NCC2CCCN(Cc3cccnc3)C2)cc1 (centres undefined)	3.9%	1.03µM*	i	i	3.4%	-15.3%
Cc1ccccc1C(=O)Nc1cccc(C(=O)OCc2cc(=O)n3ccsc3n2)c1	/	/	i	i	/	/
O=C(c1cccc(-c2cncc3nccn23)c1)N1CCOCC1	10.2%	/	i	i	12.8%	/
NCCOc1ccc(C2CCCCC2)cc1	?	-8.4%	i	i	15.0%	?
CCN1CCN(C(=O)Nc2cc(Cl)ccc2OC)CC1	21.4%	3.66µM*	i	i	11.9%	-8.3%
CC(C)c1ccc(NC(=O)C2(C)Cc3c(-c4ccc5c(c4)OCO5)ccnc3O2)cc1 (centres undefined)	-13.6%	/	i	i	-20.8%	/
CC(=O)c1cccc(NC(=O)CSc2nc(N3CCCCC3)nc(N3CCCCC3)n2)c1	27.4%	4.7%	i	i	-4.1%	2.24µM*
Cc1cc(=O)n2c(C(=O)Nc3ccc(C)c(Cl)c3)c(C(=O)Nc3ccccc3)sc2n1	/	/	i	i	/	/
Cc1ccc2nc(C)cc(N/N=C/c3cccc(O)c3)c2c1	20.6µM*	5.3%	i	i	?	17.3%
Cc1nn(S(=O)(=O)c2ccc(C(C)(C)C)cc2)c(C)c1S(=O)(=O)N1CCCCCC1	/	/	i	i	/	/
Cc1cccc(NS(=O)(=O)c2ccc(C(=O)N3CCN(c4ccccc4O)CC3)cc2)c1C	-3.1%	23.1µM*	?	?	0.8%	1.3%
CC(C)NC(=O)COc1ccc(Cl)cc1Cl	0.1%	?	?	i	-2.5%	16.4µM*
COc1ccc(C)cc1NC(=O)CCN1CCN(c2ccccc2)CC1	1.9%	6.0%	i	i	10.8%	-5.4%
Cc1occc1C(=O)N1CCN(c2ccc(Cl)c(Cl)c2)CC1	-16.7%	-5.3%	23.1µM*	i	-0.4%	7.5%

Assay outcomes (PubChem BioAssay)
